How the values were obtained:
Details in all cases: concentration: 1 μM, replicates: in singlicate; n = 1
LCK = test system: LCK
LIMK1 = test system: LIMK1
LIMK2 = test system: LIMK2
LKB1 = test system: T1, LKB1
T1 construct: gene STK11

LOK = test system: T2, LOK
T2 construct: gene STK10

LRRK2 = test system: LRRK2
LTK = test system: LTK
LYN = test system: LYN
LZK = test system: T3, LZK
T3 construct: gene MAP3K13

MAK = test system: MAK
MAP3K15 = test system: MAP3K15
MAP3K1 = test system: MAP3K1
MAP3K2 = test system: MAP3K2
MAP3K3 = test system: MAP3K3
MAP3K4 = test system: MAP3K4
MAP4K2 = test system: MAP4K2
MAP4K3 = test system: MAP4K3
MAP4K4 = test system: MAP4K4
MAP4K5 = test system: MAP4K5
MAPKAPK2 = test system: MAPKAPK2
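Further: KINOMEscan kinase panel screen.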

Compound	%Inh (LCK)	%Inh (LIMK1)	%Inh (LIMK2)	%Inh (LKB1)	%Inh (LOK)	%Inh (LRRK2)	%Inh (LTK)	%Inh (LYN)	%Inh (LZK)	%Inh (MAK)	%Inh (MAP3K15)	%Inh (MAP3K1)	%Inh (MAP3K2)	%Inh (MAP3K3)	%Inh (MAP3K4)	%Inh (MAP4K2)	%Inh (MAP4K3)	%Inh (MAP4K4)	%Inh (MAP4K5)	%Inh (MAPKAPK2)
CCNc1nccc(-c2c(-c3ccc(F)cc3)ncn2C2CCN(C)CC2)n1	11%	0%	7%	0%	0%	0%	0%	0%	0%	0%	0%	0%	0%	0%	0%	0%	0%	0%	0%	0%
COc1cccc(CC(=O)N2CCc3cc(-c4cn(C)c5ncnc(N)c45)ccc32)c1 [GSK2608899]	34%	0%	35%	4%	98.5%	0%	36%	22%	0%	2%	13%	20%	82%	49%	77%	38%	78%	0%	84%	21%
CCOc1nccc(-c2c(-c3ccc(F)cc3)ncn2C2CCNCC2)n1 [SB-249175]	82%	3%	11%	30%	0%	0%	4%	12%	3%	1%	57%	42%	10%	7%	11%	100%	0%	31%	27%	0%
CN(c1ccc(NC(=O)N2CCN(CCCN3CCOCC3)CC2)cc1)c1ccnc(Nc2ccc(CS(C)(=O)=O)cc2)n1.Cl [GW830899]	16%	2%	6%	0%	72%	0%	0%	0%	0%	0%	0%	0%	0%	8%	15%	0%	18%	7%	30%	0%
CN(C)CCOc1ccc(-c2cc(-c3ccc(Cl)c(O)c3)c(-c3ccncc3)[nH]2)cc1.Cl.Cl [SB-684387]	86%	13%	11%	20%	84%	17%	0%	28%	41%	41%	50%	0%	0%	0%	17%	27%	0%	22%	3%	12%
COc1ccc(C)c(Nc2ccnc(Nc3ccc(-c4cnc[nH]4)cc3)n2)c1.Cl [GW784041]	75%	31%	16%	0%	57%	0%	42%	30%	0%	0%	0%	0%	0%	28%	18%	0%	6%	23%	19%	0%
COc1cccc(NC(=O)NCCNc2ccnc(Nc3ccc(F)cc3)n2)c1 [GSK1379879]	6%	0%	18%	6%	0%	0%	0%	0%	11%	56%	0%	1%	0%	0%	36%	0%	10%	0%	0%	20%
O=C(Nc1c(F)cccc1F)c1cc(C(=O)c2ccccc2F)c[nH]1 [GSK1326180]	8%	3%	0%	0%	28%	6%	0%	0%	0%	0%	0%	0%	0%	0%	42%	0%	0%	19%	0%	8%
CC(=O)Nc1cn2nc(Oc3cccc(NC(=O)c4cccc(C(F)(F)F)c4)c3)ccc2n1	99.5%	0%	14%	0%	90.1%	8%	0%	97.9%	0%	0%	0%	0%	0%	22%	19%	0%	91.7%	36%	90%	0%
CC(C)c1nc(-c2ccc(F)c(NS(=O)(=O)c3c(F)cccc3F)c2)c(-c2ccnc(Nc3ccc(N4CCOCC4)nc3)n2)s1 [GSK1804250]	99.6%	100%	100%	0%	99.3%	9%	6%	93.8%	58%	24%	26%	17%	13%	0%	23%	8%	22%	4%	58%	14%
